# Measured values from PubChem BioAssay (Tox21).
# Where “and” joins values, the source holds several entries; their conditions need not be identical. Equal entries are not always repeated. Results filed as inconclusive are left out. Entries that show only a call come without a potency. Some structures have more than one record in an assay (separate samples or runs), and their calls can disagree. Calls of active or inactive are those of the source. Unless noted, calls come from the whole dose curve; as a rule, active = well fitted curve in the direction sought with a large enough effect in the repeat runs; inconclusive = weak or mixed curves; inactive = no such curve, though single readings can be large; an effect the other way counts as inactive or inconclusive.
# Assays:
# [1] = A CellTox Green Cytotoxicity Assay to monitor cytotoxicity in HepG2 cells - 32 hour (AID 1224883); note: nearly all actives have a fitted effect of over 50% in size; note: potency is the fitted concentration of half-maximal effect
# Summary of the method: (§1)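 Continuous culture of HepG2 cells with a membrane-impermeant DNA dye; rising fluorescence marks dead cells. Compound exposure lasted up to 40 h at 37 C, with reads every 8 h from 0 h.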
# [2] = A CellTox Green Cytotoxicity Assay to monitor cytotoxicity in HEK293 cells - 8 hour (AID 1224884); note: nearly all actives have a fitted effect of over 35% in size
# Summary of the method: (§2)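 Each value comes from one timepoint of a single continuous run in which HEK293 cells with CellTox Green were exposed to compound for up to 40 h at 37 C, dye fluorescence rising with cell death.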
# [3] = A CellTox Green Cytotoxicity Assay to monitor cytotoxicity in HepG2 cells - 8 hour (AID 1224890); note: nearly all actives have a fitted effect of over 45% in size
# Summary of the method: as §1
# [4] = qHTS assay to identify small molecule antagonists of the estrogen receptor alpha (ER-alpha) signaling pathway using the BG1 cell line in the presence of 0.1 nM 17-beta-estradiol - cell viability counter screen (AID 1259241); note: nearly all actives have a fitted effect of over 40% in size
# Summary of the method: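 VM7Luc4E2 cells (endogenous full-length ER-alpha, 4xERE-luciferase), cultured 5 days in charcoal-stripped serum, exposed to compounds with 0.1 nM 17beta-estradiol (final) for 22 hr at 37C. Viability read in same wells as live-cell protease fluorescence after 30 min.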
# [5] = qHTS assay to identify small molecule antagonists of the androgen receptor (AR) signaling pathway using the MDA cell line in the presence of 0.5 nM R1881 - cell viability counter screen (AID 1259242); note: nearly all actives have a fitted effect of over 45% in size
# Summary of the method: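 Fluorescence from CellTiter-Fluor, which reports protease activity of live cells, was read 30 min after reagent addition to MDA-kb2 cells that had been incubated 16 hr with compound and 0.5 nM R1881.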
# [6] = target: Estrogen receptor (Homo sapiens) (UniProt P03372); assay: qHTS assay to identify small molecule antagonists of the estrogen receptor alpha (ER-alpha) signaling pathway using the BG1 cell line in the presence of 0.1 nM 17-beta-estradiol (AID 1259244); note: nearly all actives have a fitted effect of over 50% in size; note: potency is the fitted concentration of half-maximal effect
# Sequence of Estrogen receptor (Homo sapiens) (P03372 whole entry, looked up): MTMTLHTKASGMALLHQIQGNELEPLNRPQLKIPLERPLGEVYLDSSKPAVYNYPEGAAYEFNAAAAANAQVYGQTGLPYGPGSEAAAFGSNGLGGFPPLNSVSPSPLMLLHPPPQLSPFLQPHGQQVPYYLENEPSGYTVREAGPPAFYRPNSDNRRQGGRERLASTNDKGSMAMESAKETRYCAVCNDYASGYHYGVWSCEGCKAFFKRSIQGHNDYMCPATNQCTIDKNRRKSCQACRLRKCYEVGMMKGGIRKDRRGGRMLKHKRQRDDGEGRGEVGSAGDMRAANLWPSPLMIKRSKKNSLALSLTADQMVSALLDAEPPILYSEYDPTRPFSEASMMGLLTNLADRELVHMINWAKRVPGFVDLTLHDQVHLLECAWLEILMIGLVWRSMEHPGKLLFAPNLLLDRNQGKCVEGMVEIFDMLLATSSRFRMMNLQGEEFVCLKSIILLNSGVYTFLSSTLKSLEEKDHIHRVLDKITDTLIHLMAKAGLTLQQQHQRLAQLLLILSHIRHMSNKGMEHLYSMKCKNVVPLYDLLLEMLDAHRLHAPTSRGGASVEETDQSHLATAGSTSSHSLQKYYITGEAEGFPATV
# Summary of the method: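 Quantitative high-throughput screen in VM7Luc4E2 cells: compound plus 0.1 nM E2 (final), 22 h, 37C, 5% CO2; ONE-Glo added, 30 min room temperature, luminescence measured.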
# [7] = qHTS assay to identify small molecule phospholipidosis (PLD) inducers (AID 1259344; active = well fitted curve in the direction sought with a large enough effect; an effect the other way counts as inactive or inconclusive; note: potency is the fitted concentration of half-maximal effect)
# Summary of the method: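 Quantitative HTS in HepG2: compound plus LipidTOX Red dye for 24 h, paraformaldehyde fixation with Hoechst 33342, widefield high-content imaging; amiodarone as positive and DMSO as negative control.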
# [8] = qHTS assay to identify small molecule HDAC inhibitors (AID 1259364); note: nearly all actives have a fitted effect of over 45% in size; note: potency is the fitted concentration of half-maximal effect
# Summary of the method: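 Endogenous HDAC class I/II activity was measured in wild-type HCT-116 cells by HDAC-Glo luminescence after 2 h compound treatment.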
# [9] = qHTS assay to identify small molecule HDAC inhibitors - cell viability counter screen (AID 1259365); note: series mostly up to about 92 µM; nearly all actives have a fitted effect of over 50% in size
# Summary of the method: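 Wild-type HCT-116 cells, 1,500/well, cultured overnight, then compound-treated 2 h at 37 C. Viability measured as ATP luminescence with CellTiter-Glo after 30 min at room temperature.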
# [10] = qHTS assay to identify small molecule agonists of the sonic hedgehog signaling (Shh) pathway - cell viability counter screen (AID 1259366); note: nearly all actives have a fitted effect of over 50% in size; note: potency is the fitted concentration of half-maximal effect
# Summary of the method: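 NIH/3T3-derived Gli1-Luc reporter cells, 2,000 per well, received compound after 4 h and were treated about 23 h at 37C. Viability measured in the same wells by CellTiter-Fluor fluorescence after 1 h.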
# [11] = qHTS assay to identify small molecule antagonists of the sonic hedgehog signaling (Shh) pathway - cell viability counter screen (AID 1259367); note: nearly all actives have a fitted effect of over 55% in size; note: potency is the fitted concentration of half-maximal effect
# Summary of the method: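 Seed 3T3 Gli1-Luc cells at 2,000 per well; incubate 4 hr; add compound in DMSO, then conditioned medium; incubate at 37C with 5% CO2; add CellTiter-Fluor after 23 hr; read fluorescence 1 hr later.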
# [12] = qHTS assay to identify small molecule agonists of the sonic hedgehog signaling (Shh) pathway (AID 1259368; calls by dose curve;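 note: NIH/3T3-derived 3T3Gli1-Luc cells carrying a stable Gli1-driven firefly luciferase reporter; series mostly up to about 92 µM; nearly all actives have a fitted effect of over 15% in size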)
# Summary of the method: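 Luminescent signal was taken as a measure of Gli1-controlled luciferase expression in stably transfected NIH/3T3-derived cells that had been treated for 24 hr with compounds delivered in DMSO.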
# [13] = A CellTox Green Cytotoxicity Assay to monitor cytotoxicity in HepG2 cells - 0 hour (AID 1224882); note: nearly all actives have a fitted effect of over 35% in size
# Summary of the method: as §1
# [14] = qHTS RealTime-Glo MT Cell Viability Assay in HEK293 cells - 24 hour (AID 1224886); note: nearly all actives have a fitted effect of over 50% in size; note: potency is the fitted concentration of half-maximal effect
# Summary of the method: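 HEK293 cells were seeded at 600 cells/well together with NanoLuc luciferase and cell-permeant prosubstrate, preincubated 5 h at 37 C/5% CO2, then given compound in DMSO by pintool. Luminescence from viable-cell prosubstrate reduction was read repeatedly over 40 h.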
# [15] = qHTS RealTime-Glo MT Cell Viability Assay in HEK293 cells - 8 hour (AID 1224887)
# Summary of the method: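 qHTS format; HEK293 cells with NanoLuc/prosubstrate reagent, 37 C/5% CO2 for 5 h pre-dosing; compounds 23 nL in DMSO; luminescence at each time point reflects viable cells.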
# [16] = A CellTox Green Cytotoxicity Assay to monitor cytotoxicity in HEK293 cells - 16 hour (AID 1224888); note: nearly all actives have a fitted effect of over 35% in size
# Summary of the method: as §2
# [17] = qHTS RealTime-Glo MT Cell Viability Assay in HepG2 cells - 0 hour (AID 1224889); note: nearly all actives have a fitted effect of over 50% in size
# Summary of the method: (§3)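 HepG2 cells were seeded at 600 cells/well together with NanoLuc luciferase and a cell-permeant prosubstrate, preincubated 5 h at 37 C/5% CO2, then pin-dosed with compounds in DMSO. Nonlytic luminescence from viable cells was read at each time point.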
# [18] = qHTS RealTime-Glo MT Cell Viability Assay in HepG2 cells - 16 hour (AID 1224885); note: nearly all actives have a fitted effect of over 50% in size
# Summary of the method: as §3
# [19] = target: Androgen receptor (Homo sapiens) (UniProt P10275); assay: qHTS assay to identify small molecule antagonists of the androgen receptor (AR) signaling pathway using the MDA cell line in the presence of 0.5 nM R1881 (AID 1259243); note: nearly all actives have a fitted effect of over 50% in size; note: potency is the fitted concentration of half-maximal effect
# Sequence of Androgen receptor (Homo sapiens) (P10275 whole entry, looked up): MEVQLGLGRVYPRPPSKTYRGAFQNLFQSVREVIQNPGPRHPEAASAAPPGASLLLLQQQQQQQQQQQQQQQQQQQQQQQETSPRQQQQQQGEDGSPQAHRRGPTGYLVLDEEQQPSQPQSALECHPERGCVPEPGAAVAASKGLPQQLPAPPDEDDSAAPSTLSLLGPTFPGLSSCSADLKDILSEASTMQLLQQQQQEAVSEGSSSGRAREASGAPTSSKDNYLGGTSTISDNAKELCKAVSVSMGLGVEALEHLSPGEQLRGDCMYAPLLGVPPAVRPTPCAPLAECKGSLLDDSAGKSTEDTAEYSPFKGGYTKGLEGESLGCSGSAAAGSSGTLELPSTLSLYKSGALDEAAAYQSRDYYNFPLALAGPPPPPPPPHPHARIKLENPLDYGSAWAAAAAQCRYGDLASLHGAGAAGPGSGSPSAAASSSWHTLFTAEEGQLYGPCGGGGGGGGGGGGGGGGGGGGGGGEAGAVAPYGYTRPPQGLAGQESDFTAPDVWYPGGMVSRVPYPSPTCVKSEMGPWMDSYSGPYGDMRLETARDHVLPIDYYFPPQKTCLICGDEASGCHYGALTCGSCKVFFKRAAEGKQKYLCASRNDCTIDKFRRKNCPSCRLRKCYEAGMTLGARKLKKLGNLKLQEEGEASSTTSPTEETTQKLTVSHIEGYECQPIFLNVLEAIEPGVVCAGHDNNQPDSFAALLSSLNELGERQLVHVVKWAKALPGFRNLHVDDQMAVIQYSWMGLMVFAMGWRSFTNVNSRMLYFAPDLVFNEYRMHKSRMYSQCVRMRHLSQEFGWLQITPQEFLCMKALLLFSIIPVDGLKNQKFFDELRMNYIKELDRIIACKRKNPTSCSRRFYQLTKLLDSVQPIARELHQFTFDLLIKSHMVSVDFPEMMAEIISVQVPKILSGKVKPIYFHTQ
# Summary of the method: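 Inhibition of R1881 (0.5 nM final) induced reporter signal was measured in human MDA-kb2 cells; note the MMTV promoter also responds to GR. Exposure lasted 16 hr at 37C.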
Structure (SMILES),Potency [1],Potency [2],Potency [3],Potency [4],Potency [5],Potency [6],Potency [7],Potency [8],outcome [9],Potency [10],Potency [11],outcome [12],Potency [13],Potency [14],Potency [15],Potency [16],Potency [17],Potency [18],Potency [19]
COC(=O)c1ccc(O)cc1,inactive,inactive,inactive,inactive,inactive,inactive,inactive,inactive,inactive,inactive,inactive,inactive,,,,,,,
Cn1cnc2c1c(=O)[nH]c(=O)n2C,inactive,inactive,inactive,,inactive,,inactive,inactive,inactive,inactive,inactive,inactive,inactive,inactive,inactive,inactive,inactive,,
CCN1CCCC1=O,inactive,inactive,inactive,,inactive,inactive,inactive,inactive,inactive,inactive,inactive,inactive,,inactive,inactive,,inactive,,
Cc1cccc(Nc2cc(Cl)nc(SCC(=O)O)n2)c1C,inactive,inactive,inactive,,inactive,inactive,inactive,inactive,inactive,inactive,inactive,inactive,,inactive,inactive,,inactive,inactive,inactive
COc1ccc(O)cc1,inactive,inactive,inactive,,inactive,,inactive,inactive,inactive,inactive,inactive,inactive,,inactive,inactive,,inactive,inactive,inactive
C=C(C)OC(C)=O,inactive,inactive,inactive,,inactive,inactive,,inactive,inactive,inactive,inactive,inactive,inactive,inactive,inactive,,inactive,,
CC1(C)O[C@@H]2[C@@H](CO[C@@]3(COS(N)(=O)=O)OC(C)(C)O[C@@H]23)O1,inactive,inactive,inactive,,inactive,inactive,inactive,inactive,inactive,inactive,inactive,inactive,,inactive,inactive,,inactive,,
COC(=O)C1CCC(C(=O)OC)CC1 (centres undefined),inactive,inactive,inactive,,inactive,inactive,,inactive,inactive,inactive,inactive,inactive,,inactive,inactive,inactive,inactive,inactive,
CCCCCCCC(=O)OCC(O)CO (centres undefined),inactive,inactive,inactive,inactive,inactive,,inactive,inactive,inactive,inactive,inactive,inactive,,inactive,inactive,,inactive,inactive,
COc1ccc(C(=O)c2ccccc2)c(O)c1,inactive,inactive,inactive,,inactive,inactive,inactive,inactive,inactive,inactive,inactive,inactive,,inactive and 12.3 µM (active),inactive,,inactive,inactive,15.1 µM (active) and 27.3 µM (active) and 21.1 µM (active)
CC1=NN(c2ccccc2)C(=O)C1,inactive,inactive,inactive,,inactive,inactive,inactive,inactive,inactive,inactive,inactive,inactive,,inactive,inactive,,inactive,inactive,
c1ccc2[nH]c(-c3cscn3)nc2c1,inactive,inactive,inactive,,inactive,inactive,inactive,9.75 µM (active) and 486 nM (active) and 1.19 µM (active),inactive,inactive,inactive,inactive,,inactive,inactive,,inactive,,inactive
CC(C)CC(C)CC(O)CC(C)C (centres undefined),inactive,inactive,inactive,inactive,inactive,,,inactive,inactive,inactive,inactive,inactive,inactive,inactive,inactive,,inactive,,
NC(N)=NC(N)=NCCc1ccccc1,inactive,inactive,inactive,inactive,inactive,7.65 µM (active) and 5.45 µM (active) and 7.5 µM (active),inactive,inactive,inactive,inactive,inactive,inactive,,inactive,inactive,inactive,inactive,,
Nc1ccc(N=Nc2ccccc2)c(N)n1,31.1 µM (active) and 17.4 µM (active),inactive,inactive,,,inactive,inactive,13.8 µM (active) and 17.2 µM (active) and 10.6 µM (active),inactive,27.4 µM (active) and 27.3 µM (active),27.4 µM (active) and 24.3 µM (active),inactive,,39.1 µM (active) and 24.5 µM (active),,,inactive,inactive,
CCCCOCCOCCOC(C)=O,inactive,inactive,inactive,inactive,inactive,inactive,,inactive,inactive,inactive,inactive,inactive,inactive,inactive,inactive,inactive,inactive,,
CC(O)COc1ccccc1 (centres undefined),inactive,inactive,inactive,,inactive,,inactive,inactive,inactive,inactive,inactive,inactive,,inactive,inactive,inactive,inactive,inactive,inactive
CCCCNC(=O)NS(=O)(=O)c1ccc(N)cc1,inactive,inactive,inactive,inactive,inactive,,inactive,inactive,inactive,inactive,inactive,inactive,inactive,inactive,inactive,,inactive,,
COCCOCCOC,inactive,inactive,inactive,,inactive,inactive,,inactive,inactive,inactive,inactive,inactive,inactive,inactive,inactive,inactive,inactive,,inactive
NC(=O)N1c2ccccc2C=Cc2ccccc21,inactive,inactive,inactive,,inactive,inactive,inactive,inactive,inactive,inactive,inactive,inactive,,inactive,inactive,inactive,inactive,,
COc1cc2c(c(OC)c1OC)-c1ccc(OC)c(=O)cc1[C@@H](NC(C)=O)CC2,60.9 µM (active) and inactive,inactive,inactive,,inactive,27 µM (active),0.708 µM (active),inactive,inactive,inactive,inactive and 48.6 nM (active) and 376 nM (active),inactive,,inactive,inactive,,inactive,inactive,inactive
C#C[C@]1(O)CC[C@H]2[C@@H]3CCc4cc(O)ccc4[C@H]3CC[C@@]21C,21.7 µM (active) and 43.6 µM (active),inactive,inactive,inactive,inactive,,inactive,inactive,inactive,inactive,inactive,inactive,inactive,19.5 µM (active),inactive,,inactive,,
NC(=O)c1ccc([N+](=O)[O-])cc1Cl,inactive,inactive,inactive,inactive,inactive,,inactive,inactive,inactive,inactive,inactive,inactive,,inactive,inactive,inactive,inactive,,
CCCCC/C(C=O)=C\c1ccccc1,inactive,inactive,inactive,,inactive,,inactive,inactive,inactive,inactive,inactive,inactive,inactive,inactive,inactive,inactive,inactive,,
CCCCCCCCOc1ccc(C(=O)c2ccccc2)c(O)c1,inactive,inactive,inactive,inactive,inactive,inactive,inactive,inactive,inactive,inactive,inactive,inactive,,inactive,inactive,,inactive,,
Nc1cccc(N)c1,inactive,inactive,inactive,inactive,inactive,,,inactive,inactive,inactive,inactive,inactive,inactive,inactive,inactive,inactive,inactive,,
CCN(CC)CCOC(=O)c1ccc(N)cc1,inactive,inactive,inactive,,inactive,,inactive,inactive,inactive,inactive,inactive,inactive,,inactive,inactive,inactive,inactive,,
NCCNc1cccc2ccccc12,53.6 µM (active) and inactive,inactive,inactive,,inactive,,,inactive,inactive,61.1 µM (active) and inactive,inactive,inactive,,48.9 µM (active) and 47.8 µM (active) and inactive,inactive,inactive,inactive,inactive,68.5 µM (active) and inactive
CC(C)Cc1ccc(C(C)C(=O)O)cc1 (centres undefined),inactive,inactive,inactive,inactive,inactive,inactive,inactive,inactive,inactive,inactive,inactive,inactive,inactive,inactive,inactive,inactive,inactive,,
C=CCOC(=O)CC(C)C,inactive,inactive,inactive,,inactive,inactive,,inactive,inactive,inactive,inactive,inactive,inactive,inactive,inactive,inactive,inactive,,
